Source: paper PMC7819943, “Rice protein-binding microarrays: a tool to detect cis-acting elements near promoter regions in rice”
The full ranking holds about 68,000 sequences; the median of “fluorescence intensity (a.u.)” is about 9,100, and the highest 2% start at about 16,000. The entries come from a sample that favours the highest values as a whole.

The sequences below were run against OsWRKY34 (Oryza sativa, UniProt Q0JBA9 1-250) (assay: protein-binding microarray (RPBM); PBS, 2% BSA, 51.3 ng/ul salmon testes DNA, 50 uM zinc acetate, 200 nM TF, 25 C, 1 h; high values mean tight binding). Conditions: protein: recombinant; tags: N-terminal polyhistidine and DsRed monomer fusion (pET32a); label: CyDye5-dUTP incorporated in the synthesized complementary strand; 3' TTTTT single-stranded linker to array surface; dsDNA, one strand shown.
In short: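 A custom Agilent array was converted to double-stranded form by primer extension with Cy5-dUTP and blocked with 2% BSA. Protein at 200 nM in PBS with 2% BSA, salmon testes DNA and 50 µM zinc acetate was applied for 1 h at 25 °C, followed by washing. The proteins were polyhistidine–DsRed N-terminal fusions of transcription factors, expressed in E. coli BL21-CodonPlus and Ni–NTA-purified. The binding signal is per-feature fluorescence intensity (arbitrary units) from an Axon 4000B scanner.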

Sequence of OsWRKY34 (Q0JBA9 entry or part of it): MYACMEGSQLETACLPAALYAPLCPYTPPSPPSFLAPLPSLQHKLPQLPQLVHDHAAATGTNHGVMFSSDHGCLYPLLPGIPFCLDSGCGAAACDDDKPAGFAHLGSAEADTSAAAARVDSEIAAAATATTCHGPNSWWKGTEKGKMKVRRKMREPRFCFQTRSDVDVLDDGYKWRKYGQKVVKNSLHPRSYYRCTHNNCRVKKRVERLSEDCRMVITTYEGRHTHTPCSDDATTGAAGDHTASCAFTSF

Question: “ATTCTCTAAATGTTTGACGCTGTTGACTTTTTAAAACATGCGGAGTCACCTAGTGCAG” was tested. Which binding signal did it give?
Answer: 16600 fluorescence intensity (a.u.)

Question: How did the binding signal turn out when “CTAAAATTTCCTTATGTTTTCTTCTTCTTCTAGTTATGTGCGGAGTCACCTAGTGCAG” was run?
Answer: 8800 fluorescence intensity (a.u.)

Question: How did the binding signal turn out when “ATATTTGGTTTTTTTTCGTACTTTTTTTCGCCCGGTTTTTCGGAGTCACCTAGTGCAG” was run?
Answer: 20800 fluorescence intensity (a.u.)

Question: With “AGAATGTTATACGGCGCTCGATCTATTATTCCGCACTCTACGGAGTCACCTAGTGCAG” as the sequence, how does the binding signal read?
Answer: 8130 fluorescence intensity (a.u.)

Question: Which binding signal does the source give for “TATTAGTGTTTTATTTTCACCGGTTAATATTTTTGTTCTTCGGAGTCACCTAGTGCAG” here?
Answer: 8880 fluorescence intensity (a.u.)

Question: How did the binding signal turn out when “CTGGTTCGGGAATTTCTGGGTGTATAGGGAAATAATTTATCGGAGTCACCTAGTGCAG” was run?
Answer: 8060 fluorescence intensity (a.u.)

Question: How did the binding signal turn out when “ATTTTAATATTTGACGCCGTTGACTTTTTGTATGTTTGACCGGAGTCACCTAGTGCAG” was run?
Answer: 42500 fluorescence intensity (a.u.)

Question: How did the binding signal turn out when “TTCCTCCATCCATTTTGTCAACTCCTCTCCGCTTTTCATCCGGAGTCACCTAGTGCAG” was run?
Answer: 9640 fluorescence intensity (a.u.)

Question: For “TTTTTTTGCTTTTTCACTATTTTTTTATTTTGACGGACGACGGAGTCACCTAGTGCAG”, which binding signal is on record?
Answer: 9300 fluorescence intensity (a.u.)

Question: How did the binding signal turn out when “GCGTTTTCGGCGGGGAACGCGGGGAGGCGGGTGGGGTTGACGGAGTCACCTAGTGCAG” was run?
Answer: 21800 fluorescence intensity (a.u.)

Question: Which binding signal does the source give for “CACTACTATCTGCCTCACCGTTAACCCTACCGAATAAATTCGGAGTCACCTAGTGCAG” here?
Answer: 8880 fluorescence intensity (a.u.)

Question: “GCAAGTACTTGGTGGTATATGTTGTTTGGAATAAAAAGGTCGGAGTCACCTAGTGCAG” was tested. Which binding signal did it give?
Answer: 8320 fluorescence intensity (a.u.)

Question: For “GAGGGTGGGTGCTTGCTGGCCAGACATTAAAACAATGTGTCGGAGTCACCTAGTGCAG”, which binding signal is on record?
Answer: 9670 fluorescence intensity (a.u.)

Question: Which binding signal does the source give for “GGGAAATTGGGTAATTAATTAATTATGTGAAAGGGGTGGGCGGAGTCACCTAGTGCAG” here?
Answer: 12800 fluorescence intensity (a.u.)

Question: Which binding signal does the source give for “TTTTCTCCTTTCGCGTTGCGTCCGCGATCCGATCGATCGACGGAGTCACCTAGTGCAG” here?
Answer: 9560 fluorescence intensity (a.u.)

Question: “AGTTTTTGCTTGTAACGTTTCACCACTCGTCTTATTCAAACGGAGTCACCTAGTGCAG” was tested. Which binding signal did it give?
Answer: 8340 fluorescence intensity (a.u.)

Question: With “GGTTGGTTTCTTTCGTTGGATTGTTTCGAGCCAGGGTTTCCGGAGTCACCTAGTGCAG” as the sequence, how does the binding signal read?
Answer: 16900 fluorescence intensity (a.u.)

Question: How did the binding signal turn out when “CTCCCTCCGTTTCGAAATGTTTGACGCCGTTGACTTTTTACGGAGTCACCTAGTGCAG” was run?
Answer: 15900 fluorescence intensity (a.u.)

Question: Which binding signal does the source give for “TCCCTAAATGTTTAACGTCGTTGACTTTTTAAAATATGTTCGGAGTCACCTAGTGCAG” here?
Answer: 21000 fluorescence intensity (a.u.)

Question: For “TAGAGTGGTTGGTTGGGTACTTGGGTTGGGTTGGGTGGTCCGGAGTCACCTAGTGCAG”, which binding signal is on record?
Answer: 24300 fluorescence intensity (a.u.)

Question: For “TACCGTCGTGCTCCATCAATTCCATCTCCACGTGTTATTGCGGAGTCACCTAGTGCAG”, which binding signal is on record?
Answer: 10900 fluorescence intensity (a.u.)

Question: “GTTTATAAACTTAGTCAAACTTGAAACAGTTTGACTTTGACGGAGTCACCTAGTGCAG” was tested. Which binding signal did it give?
Answer: 12400 fluorescence intensity (a.u.)

Question: “ACACTTTCTCTCTTGTACACTTTCATTTCACGTGTCTAAACGGAGTCACCTAGTGCAG” was tested. Which binding signal did it give?
Answer: 17500 fluorescence intensity (a.u.)

Question: Which binding signal does the source give for “CACCTCACCCTCACCCGCACACGCCGACACCCCGACGCGTCGGAGTCACCTAGTGCAG” here?
Answer: 9390 fluorescence intensity (a.u.)

Question: With “ATCATTTAATTCCTGCGTTTTTCCTGCGATTCAATCAAACCGGAGTCACCTAGTGCAG” as the sequence, how does the binding signal read?
Answer: 11300 fluorescence intensity (a.u.)

Question: For “CCGCCGAGTCACTGCTCTCGTTCTTATCCACACTGCCCGACGGAGTCACCTAGTGCAG”, which binding signal is on record?
Answer: 9120 fluorescence intensity (a.u.)

Question: With “CTACTATTGCGTTGTTTTATTTTGGCCAGTTTATTTCAAACGGAGTCACCTAGTGCAG” as the sequence, how does the binding signal read?
Answer: 13400 fluorescence intensity (a.u.)

Question: How did the binding signal turn out when “ATGAGGGGTCGGGGTTGGGCGGCGTGGGCACGGGCTCGAGCGGAGTCACCTAGTGCAG” was run?
Answer: 13000 fluorescence intensity (a.u.)

Question: How did the binding signal turn out when “ATTTATAGAGGTTGGGTGTGCATGTGTGGTGAGCATATTTCGGAGTCACCTAGTGCAG” was run?
Answer: 8820 fluorescence intensity (a.u.)

Question: For “TAAGACGTTTTGACTTTTTTTTTTCCTATTTAAACCTTTTCGGAGTCACCTAGTGCAG”, which binding signal is on record?
Answer: 13500 fluorescence intensity (a.u.)

Question: For “AAGCTCCGATCCACAGCGCACCTCGAGCCCTACCTCCGATCGGAGTCACCTAGTGCAG”, which binding signal is on record?
Answer: 8940 fluorescence intensity (a.u.)

Question: For “GGTTTCCGTGGTGGGCCGGTTTGGGCTTTTCTTTTTTACACGGAGTCACCTAGTGCAG”, which binding signal is on record?
Answer: 18500 fluorescence intensity (a.u.)

Question: Which binding signal does the source give for “GTTGGGGTTCGTCGTCTTGGTCTTGGGTCTTCTTCGTCCCCGGAGTCACCTAGTGCAG” here?
Answer: 11600 fluorescence intensity (a.u.)

Question: With “TTGTTTGCACCGGTTTTGACAGTTCAGGGATCGGTTGTATCGGAGTCACCTAGTGCAG” as the sequence, how does the binding signal read?
Answer: 8200 fluorescence intensity (a.u.)

Question: Which binding signal does the source give for “AGCGATGGTGGTGGTGGTGGTGGTGGTGGCTGGGTTGCTTCGGAGTCACCTAGTGCAG” here?
Answer: 28200 fluorescence intensity (a.u.)

Question: “CCTCTCTTTCTCTCACTCTCTGTGACTCTTGTCTTTTTGTCGGAGTCACCTAGTGCAG” was tested. Which binding signal did it give?
Answer: 8390 fluorescence intensity (a.u.)

Question: “ACTGTGAATGTGTGACTAAATGGGCCGAGCCCAACTACTACGGAGTCACCTAGTGCAG” was tested. Which binding signal did it give?
Answer: 9860 fluorescence intensity (a.u.)

Question: How did the binding signal turn out when “CTTTTTTTTGGTTTGCCGTGTGGTGGGTTTCGGGTCCGCGCGGAGTCACCTAGTGCAG” was run?
Answer: 14500 fluorescence intensity (a.u.)

Question: How did the binding signal turn out when “GTGGTTGATTTGACCTTTTACATTGTACAGATGGTATTGGCGGAGTCACCTAGTGCAG” was run?
Answer: 8480 fluorescence intensity (a.u.)

Question: With “GGTGGGTGTGTGCTTGTTTCGGCGTGTGATTTGGGCGGAGCGGAGTCACCTAGTGCAG” as the sequence, how does the binding signal read?
Answer: 16500 fluorescence intensity (a.u.)

Question: With “CAAGTTATTGACTTTTGGTCATGATGTTACTATTCATCTTCGGAGTCACCTAGTGCAG” as the sequence, how does the binding signal read?
Answer: 9120 fluorescence intensity (a.u.)

Question: With “GTTTCATCTTCTTGTGGGCTTTTCTGGTGAACTCAATTCACGGAGTCACCTAGTGCAG” as the sequence, how does the binding signal read?
Answer: 8250 fluorescence intensity (a.u.)

Question: “TTCTTCGGTGGTGGTGGTGGTGGGATGGAAGAGGAGGAAGCGGAGTCACCTAGTGCAG” was tested. Which binding signal did it give?
Answer: 25800 fluorescence intensity (a.u.)
